For orientation: AC50 means the concentration at which the activity in the assay is half-maximal.

Structures are written as SMILES. Where “and” joins values, the source holds several entries; their conditions need not be identical. Identical values can stand only once. Calls of active or inactive are those of the source. How the source made its calls: active means hit-call score of the fitted dose curve at least 0.9, where 1 is the maximum; inactive means score below 0.9.

Read-out in the test: Human Leukocyte Antigen - DR isotype (HLADR), HLA-DRA (gene 3122)
The experiment in a line: BSK_3C_HLADR: BioMAP Diversity Plus: 3C Assay for Human Leukocyte Antigen - DR isotype (HLADR) Biomarker Activity (AID 2283019). Particulars: primary human endothelial cells (HUVEC); actives raise or lower the signal. The method, then: BSK_3C is a cell-based, multiplexed-readout assay that uses umbilical vein endothelium, a human vascular primary cell, with measurements taken at 24 hours after chemical dosing in a 96-well plate.BSK_3C_HLADR is an assay component measured in the BSK_3C assay. It measures HLA-DR antibody related to regulation of gene expression using ELISA technology.Data from the assay component BSK_3C_HLADR was analyzed into 1 assay endpoint. This assay endpoint, BSK_3C_HLADR, was analyzed with bidirectional fitting relative to DMSO as the negative control and baseline of activity. Using a type of binding reporter, gain or loss-of-signal activity can be used to understand changes in the signaling as they relate to the gene HLA-DRA. Furthermore, this assay endpoint can be referred to as a primary readout, because this assay has produced multiple assay endpoints where this one serves a signaling function. To generalize the intended target to other relatable targets, this assay endpoint is annotated to the cell adhesion molecules intended target family, where the subfamily is MHC Class II.
The levels of cell surface (or secreted, indicated by the prefix "s") biomarker endpoints were measured by ELISA. Overt cytotoxicity to cells in confluent adherent cultures (all systems other than the BT system) was assessed by measuring total protein levels using sulforhodamine B (SRB) staining in parallel cultures at the time of biomarker measurements, indicated as SRB endpoints. For proliferation assays for adherent cell types, individual cell types are cultured at sub-confluence and relative cell numbers quantified by SRB staining at time points optimized for each system (48 h: 3C and CASM3C systems; 72 h: BT and HDF3CGF systems; 96 h: SAg system). SRB was performed by staining cells with 0.1% SRB after fixation with 10% TCA and reading wells at 560 nm.Viability and proliferation of PBMC (T cells) was quantified by Alamar Blue reduction for the SAg and BT systems. For PBMC viability (referred to as PBMC Cytotoxicity within the assay endpoint names), cells were plated (75,000/well in a 96-well plate) and then chemical samples added for 1 h before addition of activators, SEB and TSST-1 (20 ng/mL final concentration each). Cells were incubated for 90 h. Then, Alamar Blue (20 uL/well) (Invitrogen, Cat DAL1100) was added for 6 h, and the plates were read with a fluorescence microplate reader at 546/580 nm (excitation/emission). For PBMC proliferation, cells were plated and activated as above but incubated for only 16 h prior to addition of Alamar Blue. Plates were read after 6 h.
Consider `COC1=CC(=O)C[C@@H](C)[C@]12Oc1c(Cl)c(OC)cc(OC)c1C2=O`, for which the outcome was inactive.
Still for that read-out and setting: under `COc1cc(OC)nc(NC(=O)NS(=O)(=O)Nc2ccccc2C(=O)N(C)C)n1` stands “inactive”; under `O=C(O)CCC(F)(F)C(F)(F)C(F)(F)C(F)(F)C(F)(F)C(F)(F)F`, “inactive”; under `O=S(=O)(O)C(F)(F)C(F)(F)C(F)(F)C(F)(F)C(F)(F)C(F)(F)C(F)(F)C(F)(F)C(F)(F)C(F)(F)F`, “inactive”.
Still for that read-out and setting: with `O=C(CCCN1CCC(O)(c2ccc(Cl)cc2)CC1)c1ccc(F)cc1` the entry was “inactive”.
With `C=CC(=C)CC/C=C(\C)CCC=C(C)C`, the outcome was inactive.
Still for that read-out and setting: under `CCCCCCCCCCCC` stands “inactive”; under `Oc1cc2ccccc2cc1O`, “inactive”; under `O=C(O)CCC(F)(F)C(F)(F)C(F)(F)C(F)(F)C(F)(F)F`, “inactive”.
Same read-out and setting: with `O=C(NO)c1ccccc1` the entry was “inactive”; with `O=P(O)(O)CCC(F)(F)C(F)(F)C(F)(F)C(F)(F)C(F)(F)C(F)(F)C(F)(F)C(F)(F)F`, “inactive”; with `O=C(c1ccccc1)c1ccccc1`, “inactive”.
Regarding `Cc1[nH]nc2c1N=C(c1ccccc1Cl)c1cc([N+](=O)[O-])ccc1N2`, the AC50 was 3.12 µM (active).
For the molecule `C=CC(=O)OCCC(F)(F)C(F)(F)C(F)(F)C(F)(F)C(F)(F)C(F)(F)C(F)(F)C(F)(F)F`, the outcome was inactive.
Regarding `O=C(O)C(F)(F)OC(F)(F)C(F)(F)OC(F)(F)C(F)(F)OC(F)(F)C(F)(F)C(F)(F)C(F)(F)F`, the AC50 is 45.5 µM (active) and 50.6 µM (active).
For `Clc1ccc(Nc2nnc(Cc3ccncc3)c3ccccc23)cc1`, the result was inactive.
For `O=C1OC2(c3ccccc31)c1cc(I)c(O)c(I)c1Oc1c2cc(I)c(O)c1I`, the AC50 is 6.51 µM (active).
On to `CN(C)c1ccc(C(=C2C=CC(=[N+](C)C)C=C2)c2ccccc2)cc1`, for which the AC50 was 0.0082 µM (active).
`CN(CCO)S(=O)(=O)C(F)(F)C(F)(F)C(F)(F)C(F)(F)C(F)(F)C(F)(F)C(F)(F)C(F)(F)F`: the outcome was inactive.
Still for that read-out and setting: with `OCC(F)(F)C(F)(F)C(F)(F)C(F)(F)C(F)(F)C(F)(F)C(F)(F)C(F)(F)C(F)(F)C(F)(F)C(F)(F)F` the entry was “inactive”; with `CCC(C)c1ccccc1O` (stereo not given), “inactive”; with `CC(=O)Nc1ccc(O)cc1`, “inactive”.
Turning to `O=C(CC(=O)C(F)(F)C(F)(F)C(F)(F)F)c1cccs1`, the AC50 is 24.1 µM (active) and 24.6 µM (active).
Turning to `CC[N+](CC)(CC)Cc1ccccc1`, the outcome was inactive.
On the same count and under the same terms, with `Oc1ccc(Cc2ccccc2O)cc1` the entry was “inactive”.
On to `N=C(N)c1ccc(OCCCCCOc2ccc(C(=N)N)cc2)cc1`, for which the AC50 was 10.1 µM (active).
With `CC1=NN(c2ccccc2)C(=O)C1`, the outcome was inactive.
Consider `CCCCCCCCCCCCCCCCCC[N+](C)(C)Cc1ccccc1`, for which the AC50 was 0.515 µM (active).
Turning to `Cc1ccc(N=Nc2c(O)ccc3ccccc23)c(C)c1`, the AC50 is 14.8 µM (active).
Still for that read-out and setting: under `NC(=NCCCCCCN=C(N)/N=C(\N)Nc1ccc(Cl)cc1)/N=C(\N)Nc1ccc(Cl)cc1` stands 4.82 µM (active); under `OCCN1CN(CCO)CN(CCO)C1`, 28 µM (active).
Consider `COc1cccc(O)c1`, for which the outcome was inactive.
For `COCN(COC)c1nc(N(COC)COC)nc(N(COC)COC)n1`, the outcome was inactive.
As for `C=COC(=O)C(C)(C)CCCCCC`, the AC50 is 33.6 µM (active).
Turning to `O=C1c2ccc(O)c(O)c2C(=O)c2c(O)ccc(O)c21`, the outcome was inactive.
On the same count and under the same terms, under `CCCCCCCCCCCCOS(=O)(=O)O` stands “inactive”.
`CCCCc1oc2ccccc2c1C(=O)c1cc(I)c(OCCN(CC)CC)c(I)c1`: the AC50 was 9.35 µM (active).
The same measure, in the same setting: with `C=CC(C)(CCC=C(C)C)OC(C)=O` (stereo not given) the figure was 28.2 µM (active); with `Cc1cccc2c1ccc1ccccc12`, 20 µM (active).
For `CN(Cc1cnc2nc(N)nc(N)c2n1)c1ccc(C(=O)N[C@@H](CCC(=O)O)C(=O)O)cc1`, the outcome was inactive.

Source of the values: PubChem BioAssay (EPA / NIEHS).
